Laboratory results: PubChem BioAssay AID504834 (National Center for Advancing Translational Sciences (NCATS), 2011)
About 22,000 (6.9%) of roughly 320,000 compounds were called active. Inconclusive results (about 27%) are left out. The list comes from a sample in which actives are over-represented; it also holds similar structures and randomly drawn compounds. Values without a mark were called inactive. Calls come from the whole dose curve; as a rule, active = well fitted inhibition curve with a large enough effect; inconclusive = small, poorly fitted or top-dose-only effect, or another doubt; inactive = no such curve, though single readings can be large or run the other way.

Assay: Primary qHTS for delayed death inhibitors of the malarial parasite plastid, 96 hour incubation
Settings: P. falciparum luciferase reporter growth; series mostly up to 28.7 µM; activity change, negative = inhibition: at the top concentration
From the text: The goal of this screen is to discover new antimalarial compounds that act by inhibiting the development of the apicoplast in the malarial parasite Plasmodium falciparum. The biochemical processes that make this organelle essential for erythrocytic stage parasites are not well understood. However, antibiotics such as azithromycin and tetracycline, which target the apicoplast translational machinery, have a potent antimalarial effect.
We have developed a cell-based assay that measures parasite growth based on the expression of an integrated copy of a firefly luciferase reporter. To detect small molecules that cause this "delayed death" phenotype, erythrocytes infected with the luciferase-expressing parasites were incubated with compounds for either one or two generations, corresponding to 48 and 96 hours, respectively. Compounds that inhibit parasite growth in the second generation, but not the first, should be enriched in antimalarials that target the apicoplast. Growth inhibition is detected by a decrease in luciferase activity.
Assay Provider: David Fidock and Eric Ekland, Columbia University
Keywords: NIH Roadmap, MLPCN, MLI, MLSMR, qHTS, NCGC, qHTS, malaria, luciferase, viability
Four microliters of infected erythrocytes (2% hematocrit, 0.05% parasitemia final concentration) in culture medium were dispensed and the plates incubated for 96 hours at 37 C in 5% CO2. Two microliters of luciferase detection reagent was added and luminescence was detected by a ViewLux (PerkinElmer) reader.
% is set by controls: 0 for no effect and ±100 for the full control effect; potency is the fitted concentration of half-maximal effect.

Compound	activity change, negative = inhibition [%]	Potency
Cn1c(=O)c2ccccc2n(CC(=O)Nc2ccc3c(c2)OCCO3)c1=O	1.42	–
COc1ccc(CCNC2=CC(=O)CC(C)(C)C2)cc1	0	–
Cc1nc(COc2cc3oc(=O)cc(C)c3cc2Cl)cs1	16.7	–
COc1ccc(Nc2ncnc3ccc(Br)cc23)c(OC)c1	1.32	–
O=C(CCC(=O)N/N=C/c1ccc(Br)o1)N/N=C/c1ccc(Br)o1	20.1	–
Cc1[nH]n(-c2cccc(Cl)c2)c(=O)c1-c1ccc(Cl)cc1	–	0.415 µM (active)
CN(C)c1nc(NN)nc(Nc2ccc(F)cc2)n1	1.79	–
COc1ccc(OC)c(N=Cc2c(O)[nH]c3ccccc23)c1	-10.7	–
CCOc1ccc(S(=O)(=O)N2CCN=C2Cc2ccccc2)cc1C	22.5	–
CCN(CC)S(=O)(=O)c1ccc(Cl)c(C(=O)NCCN2CCOCC2)c1	-25.2	–
c1ccc(NCc2cccc3ccccc23)nc1	-21	–
COc1ccccc1-n1nnnc1SCC(=O)NC(=O)Cc1ccccc1	4.3	–
O=C(/C(=C/c1cccc(Cl)c1)c1nc2ccccc2[nH]1)c1ccccc1	–	11.7 µM (active)
COC(=O)c1c(-c2ccc(C)cc2)csc1N	–	13.1 µM (active)
Cc1cc(C)c2c(-c3ccc(F)cc3)c(C#N)c(=O)n(C)c2n1	2.64	–
Cc1ccc(OCC(=O)NCCCNC(=O)c2ccco2)cc1C	0.751	–
CCCCN(C(=O)C1CCC1)c1c(N)n(Cc2ccccc2)c(=O)[nH]c1=O	-5.05	–
O=C(NCCCn1ccnc1)c1cc(Br)c(Br)s1	11.1	–
O=C(NC(=O)c1ccccc1)Nc1ccccc1O	37.6	–
CCc1cc(=O)oc2c(C)c(OCC(=O)N3CC[C@@]4(O)CCCC[C@H]4C3)ccc12	-25.6	–
Cn1c(=O)c2sccc2n(Cc2ccc(Br)cc2)c1=O	161	–
Nc1nnnn1/N=C/c1cccc(Br)c1	-28.6	–
CCS(=O)(=O)C1=NSC2=NC(=O)/C(=C\c3ccc(OS(=O)(=O)c4ccccc4)cc3)C(=N)N21	-0.896	–
COc1cccc(CNS(=O)(=O)c2csc(C(N)=O)c2)c1	-2.54	–
O=C(NC1Cc2ccccc2C1)c1cc(COc2cccc(C(F)(F)F)c2)on1	-18.1	–
CCc1ccc(OCC(=O)N(Cc2ccccc2)C2CCS(=O)(=O)C2)cc1 (centres undefined)	-19.5	–
COc1ccc(N(C)C(=O)CCS(=O)(=O)c2cccc3nsnc23)cc1	6.94	–

Compound	activity change, negative = inhibition [%]	Potency
Cc1cc(NC(=O)CSc2nnnn2-c2ccc(F)cc2)no1	11.3	–
O=C(NCC1CCCO1)c1ccc(S(=O)(=O)Nc2ccc(F)cc2)cc1 (centres undefined)	33.4	–
Fc1cnc(N2CCOCC2)nc1NCc1ccccc1	–	2.94 µM (active)
COc1cc(C)cc(CN2CCC(Cc3ccccc3)CC2)c1O	–	1.17 µM (active)
C/C(=N\NC(N)=S)c1cccnc1	22.1	–
CCCCn1c(N)c(N(CCC(C)C)C(=O)CC2OC(=O)c3ccccc32)c(=O)[nH]c1=O (centres undefined)	–	4.65 µM (active)
CCOC(=O)Cc1csc(NC(=O)COc2ccc3c(C)cc(=O)oc3c2)n1	37.9	–
CN(NS(=O)(=O)c1cccs1)c1ncc(C(F)(F)F)cc1Cl	35	–
CCC(=O)N1CCc2cc(S(=O)(=O)NC(C(=O)N3CCc4ccccc4C3)C(C)C)ccc21 (centres undefined)	-1.47	–
NC(=O)C1CCN(C(=O)c2cn(-c3ccccc3)nc2-c2cccnc2)CC1	34.6	–
Nn1c(SCC(=O)Nc2nccs2)nnc1-c1ccco1	-3.03	–
O=C(CSc1nnc(-c2ccccc2O)o1)NC1CCCCC1	64.5	–
CC(=O)N1CCN(CC(c2ccccc2)c2ccccc2)CC1	0	–
CC(C)[C@H](NC(=O)N1c2ccccc2NC(=O)[C@@H]1C(C)C)C(=O)N[C@H](C(=O)O)c1ccccc1	–	8.28 µM (active)
COc1cccc(NC(=O)C(Sc2nc3ccccc3c(=O)n2CC(C)C)c2ccccc2)c1 (centres undefined)	–	2.62 µM (active)
CCCCNC(=O)CCn1c(=O)c2ccccc2n(Cc2cc(C)ccc2C)c1=O	45.8	–
CC(OC(=O)CCCOc1ccccc1)C(=O)Nc1ccc(Cl)cn1 (centres undefined)	0.813	–
CC1CN(C(=O)CCC(=O)NCc2cccnc2)c2ccccc2O1 (centres undefined)	23.8	–
Cc1ccc(S(=O)(=O)N(C)CC(=O)NCC(c2ccc(F)cc2)N2CCOCC2)cc1 (centres undefined)	–	10.4 µM (active)
COc1ccc(-c2nnc3n2CCCCC3)cc1	32.2	–
Nc1ccn(CC(=O)N2CCN(c3ccccn3)CC2)c(=O)n1	64.8	–
CCSCc1nc(N)nc(NCCc2ccccc2)n1	0	–
CNC(=O)c1ccsc1NC(=O)c1ccc(S(=O)(=O)N2CCc3ccccc32)cc1	–	11.7 µM (active)
CCOC(=O)N1CCN(Cc2nc3cc(NC(=O)CC)ccc3n2CC)CC1	-12.6	–
CCOc1ccc(N2CC(C(=O)NCc3ccccn3)CC2=O)cc1 (centres undefined)	0.718	–
O=C(NCc1ccccc1Cl)C1CCC(CNc2c(N3CCCCC3)c(=O)c2=O)CC1 (centres undefined)	–	10.4 µM (active)
CCC(=O)Nc1cc(C(F)(F)F)ccc1N1CCCC1	29.3	–
